Measured values published in PubChem BioAssay (NCATS).
Results filed as inconclusive are left out. Entries that show only a call come without a potency. Unmarked numbers belong to inactive results. The source made the active and inactive calls. The call rests on the fitted dose curve; in most records, active means well fitted cell-killing curve with a large enough effect; inconclusive means small, poorly fitted or top-dose-only effect, or effect the other way; inactive means no such curve, though single readings can be large or run the other way. Non-standard residues stand in square brackets, D forms with d. Residues, ends and D or L forms follow the SMILES beside them. *: point of attachment. Sta = CC(C)C[C@H](N)[C@@H](O)CC(=O)O; Isovaleryl = CC(C)CC(=O)*

Legend:
[1] = Quantitative High-Throughput drug screen in 47 multiple myeloma cell lines against the NCATS MIPE library collection: XG6_PLB cell viability assay (AID 1919865); further: nearly all actives have a fitted effect of over 40% in size; further: potency means the concentration at half of the fitted maximal effect
Method in brief: (§1)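 Cells were exposed to library compounds for 48 hours, after which ATP was measured by CellTiter-Glo. Signal was taken as median relative luminescence units.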

[2] = Quantitative High-Throughput drug screen in 47 multiple myeloma cell lines against the NCATS MIPE library collection: XG1_PLB cell viability assay (AID 1919866); further: nearly all actives have a fitted effect of over 35% in size; further: potency means the concentration at half of the fitted maximal effect
Method in brief: as §1

[3] = Quantitative High-Throughput drug screen in 47 multiple myeloma cell lines against the NCATS MIPE library collection: PE2_PLB cell viability assay (AID 1919869); further: nearly all actives have a fitted effect of over 35% in size; further: potency means the concentration at half of the fitted maximal effect
Method in brief: as §1

[4] = Quantitative High-Throughput drug screen in 47 multiple myeloma cell lines against the NCATS MIPE library collection: RPMI8226_ATCC cell viability assay (AID 1919871); further: nearly all actives have a fitted effect of over 30% in size; further: potency means the concentration at half of the fitted maximal effect
Method in brief: as §1

[5] = Quantitative High-Throughput drug screen in 47 multiple myeloma cell lines against the NCATS MIPE library collection: PCM6_Riken cell viability assay (AID 1919870); further: nearly all actives have a fitted effect of over 30% in size; further: potency means the concentration at half of the fitted maximal effect
Method in brief: as §1

[6] = Quantitative High-Throughput drug screen in 47 multiple myeloma cell lines against the NCATS MIPE library collection: VP6_DJ cell viability assay (AID 1919867); further: nearly all actives have a fitted effect of over 40% in size; further: potency means the concentration at half of the fitted maximal effect
Method in brief: as §1

[7] = Quantitative High-Throughput drug screen in 47 multiple myeloma cell lines against the NCATS MIPE library collection: SKMM1_PLB cell viability assay (AID 1919863); settings: SKMM1 myeloma viability, CellTiter-Glo ATP, 48 h; viability: stronger effect = lower value; further: series mostly up to about 46 µM; nearly all actives have a fitted effect of over 35% in size
Method in brief: as §1

[8] = Quantitative High-Throughput drug screen in 47 multiple myeloma cell lines against the NCATS MIPE library collection: U266_ATCC cell viability assay (AID 1919864); further: nearly all actives have a fitted effect of over 35% in size
Method in brief: as §1

In the case of C=C(c1ccc(C(=O)O)cc1)c1cc2c(cc1C)C(C)(C)CCC2(C)C, the Potency [1] is reported as “inactive”.
In the case of COc1cc2c(cc1OC)C1CC(=O)C(CC(C)C)CN1CC2 (stereo unspecified), the Potency [1] is reported as “inactive”, the Potency [2] is reported as “inactive” and the Potency [3] is reported as “inactive”. For the same compound, the Potency [4] was 5.9 µM (active).
With CCOC(=O)C(C)Oc1cccc2c(=O)n(CC(=O)Nc3ccc4c(c3)OCCO4)ccc12 (stereo unspecified) the Potency [1] was “inactive”, the Potency [2] was “inactive” and the Potency [3] was “inactive”. For the same compound, the Potency [5] was “inactive”.
In the case of Cc1c(C(=O)NN2CCCCC2)nn(-c2ccc(Cl)cc2Cl)c1-c1ccc(Cl)cc1, the Potency [1] is reported as 26.4 µM (active) and the Potency [2] is reported as 26.4 µM (active).
With Oc1ccc(-c2nc(-c3ccc(F)cc3)c(-c3ccncc3)[nH]2)cc1 the Potency [6] was 16.6 µM (active), the Potency [3] was 26.4 µM (active) and the Potency [5] was 20.9 µM (active). The Potency [4] was “inactive”.
In the case of Cc1c(OCC(F)(F)F)ccnc1CS(=O)c1nc2ccccc2[nH]1 (stereo unspecified), the viability [7] is reported as 128% and the Potency [4] is reported as “inactive”.
With CN1C(C(=O)Nc2ccccn2)=C(O)c2sccc2S1(=O)=O the Potency [1] was “inactive”, the Potency [2] was “inactive” and the Potency [3] was “inactive”. For the same compound, the Potency [4] was “inactive”.
For COCCCN1CCC(NC(=O)c2cc(Cl)c(N)c3c2OCC3)CC1, the Potency [6] was 18.7 µM (active) and the Potency [4] was 18.7 µM (active).
In the case of Cc1ccc(C(=O)c2cc(O)c(O)c([N+](=O)[O-])c2)cc1, the Potency [3] is reported as 23.5 µM (active).
For CN(C)[C@@H](CCOc1cccc2ccccc12)c1ccccc1, the Potency [2] was 16.6 µM (active), the Potency [6] was 26.4 µM (active) and the Potency [3] was 23.5 µM (active).
In the case of CCCCN(CCCC)CCC(O)c1cc2c(Cl)cc(Cl)cc2c2cc(C(F)(F)F)ccc12 (stereo unspecified), the Potency [2] is reported as 18.7 µM (active) and the Potency [6] is reported as 18.7 µM (active).
With Cc1nc(-c2ccc(OCC(C)C)c(C#N)c2)sc1C(=O)O the viability [7] was 114%, the Potency [3] was “inactive” and the Potency [5] was “inactive”.
In the case of C=CCc1cc(OC)c(O)c(C(=O)NCCO)c1, the Potency [8] is reported as “inactive”, the Potency [1] is reported as “inactive” and the Potency [2] is reported as “inactive”. For the same compound, the Potency [3] was “inactive”.
For Cc1ccc(NC(=O)c2ccc(CN3CCN(C)CC3)cc2)cc1Nc1nccc(-c2cccnc2)n1, the Potency [6] was 23.5 µM (active) and the Potency [5] was 18.7 µM (active).
With C[Se]CCC(N)C(=O)O (stereo unspecified) the Potency [2] was “inactive”, the Potency [3] was “inactive” and the Potency [4] was “inactive”.
With OC(CN1CCN(c2cccc(Cl)c2)CC1)C(c1ccccc1)c1ccccc1 (stereo unspecified) the Potency [3] was “inactive”.
With COc1ccc2cc([C@H](C)C(=O)O)ccc2c1 the viability [7] was 105% and the Potency [3] was “inactive”.
In the case of CCC[C@@H]1C[C@@H](C(=O)N[C@@H]([C@H]2O[C@H](SC)[C@H](O)[C@@H](O)[C@H]2O)[C@@H](C)O)N(C)C1, the Potency [1] is reported as “inactive” and the Potency [2] is reported as “inactive”.
In the case of Clc1ccc(C(Cn2ccnc2)OCc2ccc(Sc3ccccc3)cc2)c(Cl)c1 (stereo unspecified), the Potency [2] is reported as 23.5 µM (active), the Potency [6] is reported as 20.9 µM (active) and the Potency [3] is reported as 20.9 µM (active). For the same compound, the Potency [5] was 18.7 µM (active) and the Potency [4] was 23.5 µM (active).
With CCN(CC)CCOc1ccc(Cc2ccccc2)cc1 the Potency [1] was “inactive”, the Potency [2] was “inactive” and the Potency [3] was “inactive”.
With CC(C)CC(=O)N[C@H](C(=O)N[C@H](C(=O)N[C@@H](CC(C)C)[C@@H](O)CC(=O)N[C@@H](C)C(=O)N[C@@H](CC(C)C)[C@@H](O)CC(=O)O)C(C)C)C(C)C (Isovaleryl-VV[Sta]A[Sta]-OH) the Potency [1] was “inactive”, the Potency [2] was 16.6 µM (active) and the Potency [3] was “inactive”.
For CN(C)c1ccc(O)c2c1C[C@H]1C[C@H]3[C@H](N(C)C)C(=O)C(C(N)=O)=C(O)[C@@]3(O)C(=O)C1=C2O, the Potency [3] was 20.9 µM (active) and the Potency [5] was 18.7 µM (active).
For NC(=O)Cc1cccc(C(=O)c2ccccc2)c1N, the viability [7] was 121%, the Potency [2] was “inactive” and the Potency [4] was “inactive”.
In the case of COc1cc2nc(N3CCN(C(=O)C4CCCO4)CC3)nc(N)c2cc1OC (stereo unspecified), the Potency [3] is reported as “inactive” and the Potency [4] is reported as “inactive”.
For Nc1cc(C(Cl)=C(Cl)Cl)c(S(N)(=O)=O)cc1S(N)(=O)=O, the Potency [8] was “inactive”, the Potency [1] was 11.8 µM (active) and the Potency [3] was “inactive”. The Potency [5] was “inactive”.
With COc1cc(C(C)=O)ccc1OCCCN1CCC(c2noc3cc(F)ccc23)CC1 the viability [7] was 110%, the Potency [6] was 16.6 µM (active) and the Potency [4] was 13.2 µM (active).
For CN(C)C(=O)[C@H](O)[C@H](Cc1ccccc1)NC(=O)c1cc2cc(Cl)ccc2[nH]1, the Potency [6] was 7.43 µM (active), the Potency [3] was 2.64 µM (active) and the Potency [5] was 8.33 µM (active).
For O=C1c2c(O)cc(O)cc2OC(c2ccc(O)c(O)c2)C1O (stereo unspecified), the Potency [2] was “inactive” and the Potency [6] was “inactive”.
With O=c1oc2cc(O)ccc2s1 the Potency [1] was “inactive”, the Potency [2] was “inactive” and the Potency [6] was “inactive”. For the same compound, the Potency [3] was “inactive”.
For Cc1cccc(-c2[nH]ncc2-c2ccc3ncccc3n2)n1, the viability [7] was 121%, the Potency [6] was “inactive” and the Potency [4] was “inactive”.
With Cc1ccc(Nc2nccc(N(C)c3ccc4c(C)n(C)nc4c3)n2)cc1S(N)(=O)=O the Potency [2] was 9.35 µM (active), the Potency [6] was 16.6 µM (active) and the Potency [3] was 16.6 µM (active). The Potency [4] was 14.8 µM (active).
With O=C(O)c1cn(-c2ccc(F)cc2)c2cc(N3CCNCC3)c(F)cc2c1=O the Potency [1] was “inactive”, the Potency [2] was “inactive” and the Potency [3] was “inactive”. The Potency [5] was “inactive” and the Potency [4] was “inactive”.
In the case of C[C@H](Cn1cnc2c(N)ncnc21)OCP(=O)(O)O, the Potency [1] is reported as “inactive”, the Potency [2] is reported as “inactive” and the Potency [6] is reported as “inactive”. The Potency [3] was “inactive”.
For NS(=O)(=O)c1cc(C(=O)O)c(NCc2ccco2)cc1Cl, the Potency [2] was “inactive” and the Potency [3] was “inactive”.
With CC(C)c1ccc2oc3nc(N)c(C(=O)O)cc3c(=O)c2c1 the Potency [1] was “inactive”, the Potency [2] was “inactive” and the Potency [3] was “inactive”.
